Source: PubChem
The full list was thinned out, with hits kept by preference.
ROS inducer – cancer cell ROS induction; ROS induction (% of piperlongumine), % at 10 µM; hit rate 2% among 46,000; U2OS ROS induction, H2DCF-DA fluorescence; in the data active = ROS induction above about 79%, passing the limit was not always enough;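 also: 0% = DMSO vehicle median and 100% = reference compound median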
Starred values were filed as active, the others as inactive.

SMILES | ROS inducer
COCCOC(=O)N1C(=O)[C@@]2(c3cc(C#CC4=CCCCC4)ccc31)[C@H](c1ccccc1OCCO)N1[C@H](c3ccccc3)[C@H](c3ccccc3)OC(=O)[C@H]1[C@@H]2C(N)=O | 84.2*
COc1ccc(-c2nc3nnc(C)n3[nH]2)c(OC)c1 | -4.6
O=C(CN1C(=O)c2cccc3cccc1c23)Nc1ccccc1C(=O)N1CCCC1 | -2.7
CCN(CC)C(=O)CSc1ncnc2c1nnn2Cc1ccc(F)cc1 | 14.5
Cc1noc(C)c1NC(=O)Nc1cccc2c1O[C@H](CN(C)C(=O)Nc1ccc(C(F)(F)F)cc1)[C@@H](C)CN([C@@H](C)CO)C2=O | 0.6
COc1ccc(CN(C)C[C@H]2Oc3c(NC(=O)Nc4ccc(OC)cc4)cccc3C(=O)N([C@H](C)CO)C[C@H]2C)cc1 | 8.2
COC(=O)N(C)C[C@@H]1OCc2cn(nn2)CCCC(=O)N([C@H](C)CO)C[C@@H]1C | 2.7
O=C(N/N=C/c1ccc(N(c2ccccc2)c2ccccc2)cc1)c1ccccc1O | -9.7
Cc1cc(C(=O)Nc2cccc3c2O[C@H](CN(C)Cc2ccc(Oc4ccccc4)cc2)[C@H](C)CN([C@@H](C)CO)C3=O)n(C)n1 | 20.9
C=C1C(=O)O[C@H]2C1[C@H](OC(=O)/C(=C/CO)COC(=O)/C(C)=C/CO)CC(=C)[C@@H]1CC(=O)[C@@H](C)[C@@H]12 (some centres undefined) | 87.2*
Cn1nnnc1SCC(=O)Nc1ccc(Br)cc1Cl | -3.2
Cc1ccc(Nc2nnc(-c3ccc(C)c(S(=O)(=O)NCC4CCCO4)c3)c3ccccc23)cc1 (centres undefined) | 216.0*
C[C@H]1CN([C@@H](C)CO)C(=O)c2cc(NC(=O)C3CCCCC3)ccc2O[C@@H]1CN(C)Cc1ccc(Oc2ccccc2)cc1 | 88.9*
CC(C(=O)NCc1ccco1)n1c2ccccc2c2cnn(C)c(=O)c21 (centres undefined) | 4.8
Cc1cc(C(=O)Nc2cccc3c2O[C@@H](CN(C)Cc2ccc(Oc4ccccc4)cc2)[C@@H](C)CN([C@@H](C)CO)C3=O)n(C)n1 | 56.9
C[C@@H]1CN([C@H](C)CO)C(=O)Cc2cc(NC(=O)CCCN(C)C)ccc2O[C@@H]1CN(C)S(=O)(=O)c1ccc(Cl)cc1 | -5.1
COc1cc(OC)cc(-c2nnc(SCc3cccc(C(=O)O)c3)o2)c1 | 23.0
COC(=O)C(CC#Cc1ccc2c(c1)[C@]1(C(=O)N2)[C@H](c2ccc(OCCO)cc2)N2[C@H](c3ccccc3)[C@H](c3ccccc3)OC(=O)[C@H]2[C@@H]1C(=O)N1CCN(c2ncccn2)CC1)C(=O)OC | 54.0
CSc1sc(-c2nc(C(C)(C)C)cs2)c2c1C(=O)CCC2 | -17.6
C[C@H](CO)N1C[C@H](C)[C@@H](CN(C)Cc2ccncc2)Oc2c(NC(=O)c3ccc(-c4nccs4)cc3)cccc2C1=O | 6.6
CCCNC(=O)c1ccc(CS(=O)c2ccc(Br)cc2)o1 (centres undefined) | -14.3
O=C1O[C@@H](c2ccccc2)[C@@H](c2ccccc2)N2[C@@H](c3ccc(OCCO)cc3)[C@]3(C(=O)Nc4ccccc43)[C@@H](C(=O)N3CCN(c4ncccn4)CC3)[C@H]12 | 96.5*
C=CCN1C(=O)/C(=C/c2cn(C(C)CC)c3ccccc23)C(=O)NC1=S (centres undefined) | 64.6
CC(=O)N1N=C(c2c(-c3ccccc3)c3cc(Cl)ccc3[nH]c2=O)CC1c1ccco1 (centres undefined) | 109.0*
COC(=O)/C=C1\NC2CCCCC2NC1=O (centres undefined) | -0.7
SMILES | ROS inducer
C[C@@H]1CCCCO[C@@H](CN(C)C(=O)c2ccccc2)[C@@H](C)CN([C@H](C)CO)C(=O)c2cc(NS(=O)(=O)c3cccs3)ccc2O1 | 5.0
CC(=O)Nc1nonc1-c1nc2ccccc2n1Cc1ccccc1Br | 11.5
N#CCSc1nc2ccccc2c(=O)n1CCC(=O)NC1CCCCC1 | 6.3
C[C@@H]1CN([C@@H](C)CO)C(=O)Cc2cc(NC(=O)Nc3ccc(C(F)(F)F)cc3)ccc2O[C@@H]1CN(C)Cc1ccc(C(F)(F)F)cc1 | 14.2
COc1ccc(NC(=O)Nc2cccc3c2O[C@H](CN(C)Cc2ccc(Oc4ccccc4)cc2)[C@H](C)CN([C@@H](C)CO)C3=O)cc1 | 88.6*
CC(=O)Oc1ccccc1C(=O)Nc1ccc(C(N)=O)cc1 | -7.5
COc1ccc(NC(=O)N(C)C[C@@H]2Oc3ccc(NS(=O)(=O)c4cccs4)cc3CC(=O)N([C@H](C)CO)C[C@H]2C)cc1 | 1.1
C[C@@H]1CN([C@@H](C)CO)C(=O)c2cccc(NS(=O)(=O)c3cn(C)cn3)c2O[C@@H]1CN(C)Cc1ccncc1 | -3.7
COc1ccc(CCNC(=O)c2ccc3c(=O)n(CCC4=CCCCC4)c(=S)[nH]c3c2)cc1OC | 95.6*
C[C@@H]1CCCCO[C@@H](CN(C)Cc2ccc(C(=O)O)cc2)[C@@H](C)CN([C@H](C)CO)C(=O)c2cc(NS(=O)(=O)c3ccc(F)cc3)ccc2O1 | 4.6
CC(C)NC(=O)c1ccc2c(=O)n(Cc3ccco3)c(=S)[nH]c2c1 | 20.6
